# Reference: article PMC7862700, “An all-to-all approach to the identification of sequence-specific readers for epigenetic DNA modifications on cytosine”
# Experiments:
# Test in all cases: DAPPL (digital affinity profiling via proximity ligation, sequencing); 10 mM Tris-HCl pH 7.5, 50 mM NaCl, 1 mM DTT, 4% glycerol, room temperature, 30 min; GST-TFs on glutathione beads, 16-mer random dsDNA library, 0.1% formaldehyde crosslink after washing; high values mean tight binding
# FEV = target: T1, FEV (Homo sapiens, UniProt Q99581 1-238); details: protein: recombinant; tags: N-terminal GST; dsDNA, one strand shown
# T1 sequence: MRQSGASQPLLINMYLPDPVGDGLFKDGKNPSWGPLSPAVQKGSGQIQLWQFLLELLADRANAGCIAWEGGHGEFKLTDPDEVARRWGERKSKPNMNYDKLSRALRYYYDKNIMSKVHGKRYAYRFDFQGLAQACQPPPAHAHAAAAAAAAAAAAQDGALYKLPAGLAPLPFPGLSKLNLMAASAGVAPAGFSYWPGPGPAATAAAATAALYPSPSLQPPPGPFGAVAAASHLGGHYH
# Summary of the method: (§1)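 Binding signal is given per hexamer as its read frequency for a factor divided by its frequency in the tag-only sample. GST-fused human transcription factors were expressed in yeast, captured on glutathione beads, barcoded with DNA and pooled with that sample, then incubated with 200 nmole of a 16-mer random double-stranded DNA library in Tris/NaCl/DTT/glycerol buffer for 30 min at room temperature. The pools were then washed, crosslinked, proximity-ligated, amplified by PCR and sequenced on an Illumina NextSeq500.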
# ETV5 = ETV5 (Homo sapiens, UniProt P41161 1-510); details: protein: recombinant; tags: N-terminal GST; dsDNA, one strand shown
# Chain of ETV5 (P41161 whole entry): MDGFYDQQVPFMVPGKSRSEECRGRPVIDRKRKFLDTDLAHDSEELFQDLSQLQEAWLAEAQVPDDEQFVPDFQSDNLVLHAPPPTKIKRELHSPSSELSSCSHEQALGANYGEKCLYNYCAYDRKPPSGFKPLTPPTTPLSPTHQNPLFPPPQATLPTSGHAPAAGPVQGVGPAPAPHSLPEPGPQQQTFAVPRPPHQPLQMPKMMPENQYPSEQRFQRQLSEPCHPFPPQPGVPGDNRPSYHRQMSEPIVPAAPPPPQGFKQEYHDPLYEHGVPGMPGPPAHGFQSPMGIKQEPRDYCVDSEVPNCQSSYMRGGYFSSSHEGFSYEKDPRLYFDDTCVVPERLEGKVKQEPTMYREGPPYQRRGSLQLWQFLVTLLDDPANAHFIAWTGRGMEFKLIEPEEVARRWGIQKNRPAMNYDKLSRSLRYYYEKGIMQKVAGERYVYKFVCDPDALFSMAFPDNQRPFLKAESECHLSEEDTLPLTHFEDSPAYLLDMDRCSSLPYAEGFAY
# Summary of the method: as §1
# HSF1 = HSF1 (Homo sapiens, UniProt Q00613 1-529); details: protein: recombinant; tags: N-terminal GST; chain copies: 3; dsDNA, one strand shown
# Chain of HSF1 (Q00613 whole entry): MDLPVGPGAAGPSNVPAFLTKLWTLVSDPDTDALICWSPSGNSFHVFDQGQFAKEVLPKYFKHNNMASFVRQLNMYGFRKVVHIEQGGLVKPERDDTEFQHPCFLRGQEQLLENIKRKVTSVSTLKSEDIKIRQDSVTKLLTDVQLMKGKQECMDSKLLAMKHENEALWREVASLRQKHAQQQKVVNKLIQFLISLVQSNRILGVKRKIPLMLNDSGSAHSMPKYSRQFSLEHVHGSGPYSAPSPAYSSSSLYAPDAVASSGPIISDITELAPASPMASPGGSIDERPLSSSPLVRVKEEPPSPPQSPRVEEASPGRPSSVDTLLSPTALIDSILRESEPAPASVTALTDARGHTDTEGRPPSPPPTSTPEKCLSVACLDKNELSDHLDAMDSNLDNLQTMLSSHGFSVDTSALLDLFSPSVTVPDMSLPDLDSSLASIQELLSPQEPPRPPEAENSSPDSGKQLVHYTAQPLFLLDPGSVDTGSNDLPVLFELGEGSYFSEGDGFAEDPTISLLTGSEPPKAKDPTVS
# Summary of the method: as §1
# SPIC = target: T2, SPIC (Homo sapiens, UniProt Q8N5J4 1-248); details: protein: recombinant; tags: N-terminal GST; dsDNA, one strand shown
# T2 sequence: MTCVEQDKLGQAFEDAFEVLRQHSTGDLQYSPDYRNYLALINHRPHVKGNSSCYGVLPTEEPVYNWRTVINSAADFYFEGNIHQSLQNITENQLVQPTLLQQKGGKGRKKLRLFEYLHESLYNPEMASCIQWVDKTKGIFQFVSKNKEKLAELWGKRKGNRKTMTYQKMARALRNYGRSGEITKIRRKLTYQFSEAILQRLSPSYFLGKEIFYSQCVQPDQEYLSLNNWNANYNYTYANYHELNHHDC
# Summary of the method: as §1
# ELF4 = ELF4 (Homo sapiens, UniProt Q99607 1-663); details: protein: recombinant; tags: N-terminal GST; dsDNA, one strand shown
# Chain of ELF4 (Q99607 whole entry): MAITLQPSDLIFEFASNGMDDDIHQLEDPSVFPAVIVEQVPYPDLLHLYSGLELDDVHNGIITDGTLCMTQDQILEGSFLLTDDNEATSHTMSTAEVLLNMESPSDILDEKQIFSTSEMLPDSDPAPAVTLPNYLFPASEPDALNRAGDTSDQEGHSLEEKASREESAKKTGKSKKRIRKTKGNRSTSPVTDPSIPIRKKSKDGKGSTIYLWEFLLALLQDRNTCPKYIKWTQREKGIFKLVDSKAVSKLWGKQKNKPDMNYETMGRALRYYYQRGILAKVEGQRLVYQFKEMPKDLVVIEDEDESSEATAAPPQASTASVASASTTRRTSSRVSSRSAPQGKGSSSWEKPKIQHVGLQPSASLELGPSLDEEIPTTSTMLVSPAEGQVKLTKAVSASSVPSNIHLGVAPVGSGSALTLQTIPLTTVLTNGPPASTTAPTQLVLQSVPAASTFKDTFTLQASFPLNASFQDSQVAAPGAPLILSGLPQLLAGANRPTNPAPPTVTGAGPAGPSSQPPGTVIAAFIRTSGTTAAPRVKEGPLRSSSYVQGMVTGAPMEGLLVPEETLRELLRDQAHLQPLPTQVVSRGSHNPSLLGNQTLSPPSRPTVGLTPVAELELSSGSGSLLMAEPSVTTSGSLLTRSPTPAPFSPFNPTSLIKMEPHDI
# Summary of the method: as §1
# ELK4 = target: T3, ELK4 (Homo sapiens, UniProt P28324-2 1-405); details: protein: recombinant; tags: N-terminal GST; dsDNA, one strand shown
# T3 sequence: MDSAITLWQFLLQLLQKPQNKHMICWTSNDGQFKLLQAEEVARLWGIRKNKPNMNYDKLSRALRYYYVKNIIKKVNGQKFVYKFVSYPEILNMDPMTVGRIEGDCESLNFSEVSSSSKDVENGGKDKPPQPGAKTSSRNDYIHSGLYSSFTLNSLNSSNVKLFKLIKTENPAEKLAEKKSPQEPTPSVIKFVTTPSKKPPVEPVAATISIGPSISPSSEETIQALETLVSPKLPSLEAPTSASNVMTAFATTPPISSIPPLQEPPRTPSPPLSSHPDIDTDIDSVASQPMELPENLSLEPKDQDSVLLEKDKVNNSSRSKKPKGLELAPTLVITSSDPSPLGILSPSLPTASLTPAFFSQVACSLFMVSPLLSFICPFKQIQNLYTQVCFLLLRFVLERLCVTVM
# Summary of the method: as §1
# ETV2 = target: T4, ETV2 (Homo sapiens, UniProt O00321 1-342); details: protein: recombinant; tags: N-terminal GST; dsDNA, one strand shown
# T4 sequence: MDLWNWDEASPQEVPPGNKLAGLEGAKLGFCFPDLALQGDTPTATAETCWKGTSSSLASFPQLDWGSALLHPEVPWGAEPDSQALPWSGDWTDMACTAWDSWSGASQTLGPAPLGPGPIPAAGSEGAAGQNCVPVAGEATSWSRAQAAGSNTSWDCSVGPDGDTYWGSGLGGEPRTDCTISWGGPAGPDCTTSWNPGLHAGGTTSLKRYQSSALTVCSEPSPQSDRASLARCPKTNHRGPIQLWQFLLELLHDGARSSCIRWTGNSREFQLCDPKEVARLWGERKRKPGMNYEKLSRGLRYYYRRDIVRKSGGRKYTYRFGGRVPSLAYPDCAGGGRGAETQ
# Summary of the method: as §1
# ELF3 = target: T5, ELF3 (Homo sapiens, UniProt P78545 1-371); details: protein: recombinant; tags: N-terminal GST; dsDNA, one strand shown
# T5 sequence: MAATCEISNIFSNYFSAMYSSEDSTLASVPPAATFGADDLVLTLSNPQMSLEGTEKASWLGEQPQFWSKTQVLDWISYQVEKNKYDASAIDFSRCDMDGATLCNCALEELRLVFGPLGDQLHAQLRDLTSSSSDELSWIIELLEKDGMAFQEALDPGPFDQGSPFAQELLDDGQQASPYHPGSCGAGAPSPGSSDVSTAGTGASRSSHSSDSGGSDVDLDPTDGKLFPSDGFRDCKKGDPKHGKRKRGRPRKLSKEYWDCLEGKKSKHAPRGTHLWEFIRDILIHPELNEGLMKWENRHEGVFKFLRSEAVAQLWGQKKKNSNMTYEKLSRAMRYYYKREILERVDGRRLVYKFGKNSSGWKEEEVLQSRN
# Summary of the method: as §1
# CRX = CRX (Homo sapiens, UniProt O43186 1-299); details: protein: recombinant; tags: N-terminal GST; dsDNA, one strand shown
# Chain of CRX (O43186 whole entry): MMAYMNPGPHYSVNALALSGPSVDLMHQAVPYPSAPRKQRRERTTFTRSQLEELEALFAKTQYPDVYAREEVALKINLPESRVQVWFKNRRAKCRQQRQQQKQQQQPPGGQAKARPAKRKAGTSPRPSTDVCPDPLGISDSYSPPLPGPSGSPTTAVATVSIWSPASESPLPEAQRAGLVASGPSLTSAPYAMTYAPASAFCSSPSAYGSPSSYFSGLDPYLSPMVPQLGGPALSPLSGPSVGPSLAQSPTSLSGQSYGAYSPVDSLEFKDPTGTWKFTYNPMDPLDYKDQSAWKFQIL
# Summary of the method: as §1
# ETV1 = ETV1 (Homo sapiens, UniProt P50549 1-477); details: protein: recombinant; tags: N-terminal GST; dsDNA, one strand shown
# Chain of ETV1 (P50549 whole entry): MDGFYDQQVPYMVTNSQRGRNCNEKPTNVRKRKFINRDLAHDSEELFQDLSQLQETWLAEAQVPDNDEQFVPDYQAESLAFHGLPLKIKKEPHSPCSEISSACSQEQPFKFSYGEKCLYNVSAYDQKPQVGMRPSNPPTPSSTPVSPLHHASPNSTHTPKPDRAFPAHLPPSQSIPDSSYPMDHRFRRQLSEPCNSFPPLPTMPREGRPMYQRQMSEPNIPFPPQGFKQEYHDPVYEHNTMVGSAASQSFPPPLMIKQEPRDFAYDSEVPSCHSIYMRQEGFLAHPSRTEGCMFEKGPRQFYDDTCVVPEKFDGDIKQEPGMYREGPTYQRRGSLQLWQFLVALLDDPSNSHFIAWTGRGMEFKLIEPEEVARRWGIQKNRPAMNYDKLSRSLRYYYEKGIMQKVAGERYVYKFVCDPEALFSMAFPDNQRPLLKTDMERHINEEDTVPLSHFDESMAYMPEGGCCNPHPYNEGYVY
# Summary of the method: as §1
# ERF = target: T6, ERF (Homo sapiens, UniProt P50548 1-548); details: protein: recombinant; tags: N-terminal GST; dsDNA, one strand shown
# T6 sequence: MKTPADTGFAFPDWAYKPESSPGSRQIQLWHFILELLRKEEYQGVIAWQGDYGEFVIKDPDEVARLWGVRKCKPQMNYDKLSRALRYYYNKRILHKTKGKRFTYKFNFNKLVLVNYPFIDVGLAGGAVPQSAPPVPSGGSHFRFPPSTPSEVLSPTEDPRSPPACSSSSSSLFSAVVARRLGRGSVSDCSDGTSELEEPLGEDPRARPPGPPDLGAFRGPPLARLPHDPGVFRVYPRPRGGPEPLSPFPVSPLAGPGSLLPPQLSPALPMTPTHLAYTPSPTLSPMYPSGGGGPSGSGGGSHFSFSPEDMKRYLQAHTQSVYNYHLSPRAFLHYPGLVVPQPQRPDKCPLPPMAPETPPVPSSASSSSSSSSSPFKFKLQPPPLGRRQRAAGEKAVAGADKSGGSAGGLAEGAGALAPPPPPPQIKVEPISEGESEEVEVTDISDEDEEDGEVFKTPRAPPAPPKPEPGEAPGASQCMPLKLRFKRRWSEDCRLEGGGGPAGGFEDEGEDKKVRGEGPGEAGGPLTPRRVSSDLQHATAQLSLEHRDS
# Summary of the method: as §1
# ETV3L = target: T7, ETV3L (Homo sapiens, UniProt Q6ZN32 1-361); details: protein: recombinant; tags: N-terminal GST; dsDNA, one strand shown
# T7 sequence: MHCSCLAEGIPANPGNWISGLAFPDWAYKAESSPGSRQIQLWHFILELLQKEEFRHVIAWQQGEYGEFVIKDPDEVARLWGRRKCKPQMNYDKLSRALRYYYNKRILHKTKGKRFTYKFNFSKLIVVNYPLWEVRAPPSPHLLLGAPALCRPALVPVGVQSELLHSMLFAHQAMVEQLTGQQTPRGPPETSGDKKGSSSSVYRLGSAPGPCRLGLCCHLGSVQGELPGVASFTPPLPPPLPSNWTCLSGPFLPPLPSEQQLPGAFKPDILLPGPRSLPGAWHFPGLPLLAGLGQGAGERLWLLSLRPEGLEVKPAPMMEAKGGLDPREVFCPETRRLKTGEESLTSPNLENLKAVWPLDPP
# Summary of the method: as §1
# ETS2 = target: T8, ETS2 (Homo sapiens, UniProt P15036 1-469); details: protein: recombinant; tags: N-terminal GST; dsDNA, one strand shown
# T8 sequence: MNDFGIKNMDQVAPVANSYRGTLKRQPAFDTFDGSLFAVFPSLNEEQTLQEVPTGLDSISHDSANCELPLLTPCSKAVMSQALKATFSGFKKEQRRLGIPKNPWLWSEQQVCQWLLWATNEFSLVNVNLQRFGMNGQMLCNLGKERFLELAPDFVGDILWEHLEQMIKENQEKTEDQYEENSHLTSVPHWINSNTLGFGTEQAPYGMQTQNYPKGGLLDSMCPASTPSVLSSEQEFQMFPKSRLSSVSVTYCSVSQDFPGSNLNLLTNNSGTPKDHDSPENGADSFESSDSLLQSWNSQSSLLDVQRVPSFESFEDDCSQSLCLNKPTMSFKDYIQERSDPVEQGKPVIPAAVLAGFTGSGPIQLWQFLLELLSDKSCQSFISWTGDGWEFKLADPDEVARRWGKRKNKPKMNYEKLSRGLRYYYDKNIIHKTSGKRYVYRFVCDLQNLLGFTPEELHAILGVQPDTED
# Summary of the method: as §1
# SPDEF = target: T9, SPDEF (Homo sapiens, UniProt O95238 1-335); details: protein: recombinant; tags: N-terminal GST; dsDNA, one strand shown
# T9 sequence: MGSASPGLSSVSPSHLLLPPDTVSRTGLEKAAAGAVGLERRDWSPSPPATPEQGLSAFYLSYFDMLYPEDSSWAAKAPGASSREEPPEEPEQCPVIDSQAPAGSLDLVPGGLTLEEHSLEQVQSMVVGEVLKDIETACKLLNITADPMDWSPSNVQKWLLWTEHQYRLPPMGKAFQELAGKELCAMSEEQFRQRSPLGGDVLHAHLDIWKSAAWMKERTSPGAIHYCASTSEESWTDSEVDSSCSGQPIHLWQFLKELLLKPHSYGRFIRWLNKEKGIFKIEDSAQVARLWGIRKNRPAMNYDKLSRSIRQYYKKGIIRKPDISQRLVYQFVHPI
# Summary of the method: as §1
# ETV7 = target: T10, ETV7 (Homo sapiens, UniProt Q9Y603 1-341); details: protein: recombinant; tags: N-terminal GST; dsDNA, one strand shown
# T10 sequence: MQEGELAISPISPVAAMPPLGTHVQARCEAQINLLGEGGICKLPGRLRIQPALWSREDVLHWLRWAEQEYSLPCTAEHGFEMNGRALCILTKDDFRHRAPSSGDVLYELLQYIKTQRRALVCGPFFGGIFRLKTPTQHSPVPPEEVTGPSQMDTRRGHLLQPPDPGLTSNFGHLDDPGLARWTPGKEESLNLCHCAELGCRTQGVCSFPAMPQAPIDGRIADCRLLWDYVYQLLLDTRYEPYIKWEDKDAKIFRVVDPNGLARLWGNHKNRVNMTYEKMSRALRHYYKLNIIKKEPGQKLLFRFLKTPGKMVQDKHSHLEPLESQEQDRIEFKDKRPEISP
# Summary of the method: as §1
# ELF5 = target: T11, ELF5 (Homo sapiens, UniProt Q9UKW6-2 1-255); details: protein: recombinant; tags: N-terminal GST; dsDNA, one strand shown
# T11 sequence: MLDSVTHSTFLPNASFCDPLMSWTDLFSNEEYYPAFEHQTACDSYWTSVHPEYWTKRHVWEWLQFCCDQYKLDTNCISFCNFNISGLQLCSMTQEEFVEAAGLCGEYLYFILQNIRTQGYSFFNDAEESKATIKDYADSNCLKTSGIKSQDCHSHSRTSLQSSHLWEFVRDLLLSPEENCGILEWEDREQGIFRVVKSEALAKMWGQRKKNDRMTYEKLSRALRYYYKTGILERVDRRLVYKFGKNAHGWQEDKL
# Summary of the method: as §1
# ETV3 = target: T12, ETV3 (Homo sapiens, UniProt P41162-2 1-143); details: protein: recombinant; tags: N-terminal GST; dsDNA, one strand shown
# T12 sequence: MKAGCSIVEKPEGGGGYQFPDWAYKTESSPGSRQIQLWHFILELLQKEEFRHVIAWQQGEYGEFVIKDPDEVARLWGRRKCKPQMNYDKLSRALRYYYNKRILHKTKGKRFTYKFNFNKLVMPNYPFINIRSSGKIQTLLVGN
# Summary of the method: as §1
# ETV6 = ETV6 (Homo sapiens, UniProt P41212 1-452); details: protein: recombinant; tags: N-terminal GST; dsDNA, one strand shown
# Chain of ETV6 (P41212 whole entry): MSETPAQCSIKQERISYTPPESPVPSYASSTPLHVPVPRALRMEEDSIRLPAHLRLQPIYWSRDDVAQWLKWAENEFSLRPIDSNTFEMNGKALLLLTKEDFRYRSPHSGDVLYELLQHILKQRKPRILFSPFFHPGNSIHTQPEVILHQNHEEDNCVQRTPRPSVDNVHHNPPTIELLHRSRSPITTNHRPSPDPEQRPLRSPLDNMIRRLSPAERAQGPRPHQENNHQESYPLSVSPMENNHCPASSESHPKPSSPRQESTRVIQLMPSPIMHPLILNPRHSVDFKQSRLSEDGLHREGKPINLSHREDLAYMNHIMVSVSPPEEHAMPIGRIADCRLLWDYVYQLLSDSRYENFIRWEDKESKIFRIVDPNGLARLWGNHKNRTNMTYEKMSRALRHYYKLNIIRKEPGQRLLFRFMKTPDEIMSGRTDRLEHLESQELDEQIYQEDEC
# Summary of the method: as §1
sequence,measurement,setting,value
ACGTTC,binding signal,FEV,"1.3 fold enrichment (6-mer frequency, TF over GST control)"
same,binding signal,ETV5,"1.27 fold enrichment (6-mer frequency, TF over GST control)"
same,binding signal,HSF1,"1.94 fold enrichment (6-mer frequency, TF over GST control)"
same,binding signal,SPIC,"1.21 fold enrichment (6-mer frequency, TF over GST control)"
same,binding signal,ELF4,"1.42 fold enrichment (6-mer frequency, TF over GST control)"
same,binding signal,ELK4,"1.29 fold enrichment (6-mer frequency, TF over GST control)"
same,binding signal,ETV2,"1.25 fold enrichment (6-mer frequency, TF over GST control)"
same,binding signal,ELF3,"1.25 fold enrichment (6-mer frequency, TF over GST control)"
same,binding signal,CRX,"1.28 fold enrichment (6-mer frequency, TF over GST control)"
same,binding signal,ETV1,"1.28 fold enrichment (6-mer frequency, TF over GST control)"
same,binding signal,ERF,"1.28 fold enrichment (6-mer frequency, TF over GST control)"
same,binding signal,ETV3L,"1.42 fold enrichment (6-mer frequency, TF over GST control)"
same,binding signal,ETS2,"1.3 fold enrichment (6-mer frequency, TF over GST control)"
same,binding signal,SPDEF,"1.21 fold enrichment (6-mer frequency, TF over GST control)"
same,binding signal,ETV7,"1.42 fold enrichment (6-mer frequency, TF over GST control)"
same,binding signal,ELF5,"1.42 fold enrichment (6-mer frequency, TF over GST control)"
same,binding signal,ETV3,"1.18 fold enrichment (6-mer frequency, TF over GST control)"
same,binding signal,ETV6,"1.36 fold enrichment (6-mer frequency, TF over GST control)"
